# Sampled rows, rich in hits. Any-hit rate of the full collection: about 3.1%.
# HSP90 refold inh: inhibitors of HSP90 luciferase refolding in rabbit reticulocyte lysate | luciferase refolding luminescence, 3 h | inhibition, % at 5.6 µM | hit rate 0.91% among 290,000 | AID 1789;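 active = inhibition above the screen-wide mean plus 3 SD, computed separately per campaign, cut at about 16% in these data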;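 also: 0% = DMSO wells and 100% = 60 µM geldanamycin wells; inhibitors lower the luminescence because luciferase stays unfolded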
# HSF1 inhib: HSF1 inhibition; NIH3T3-HGL HSE-luciferase, MG132-induced, luminescence 8 h; stronger effect = lower value; activity change, negative = inhibition, % at 7.5 µM (by protocol); hit rate 0.77% among 300,000;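 active = more than half of replicate wells show activity change below -50%, luminescence cut by over half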;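 also: luciferase reports HSF-1 transcriptional activity via heat shock element; 0% = median of DMSO wells and -100% = zero luminescence signal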
# HSF-1 act: increases HSF-1 driven luciferase reporter signal | NIH3T3-HGL HSF-1 luciferase reporter, MG132, 8 h; 100% = twice DMSO control signal | activation, % at 9 µM | hit rate 1.7% among 300,000 | AID 504408;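 active = mean replicate activation of at least 50% with a set share of replicates each reaching 50%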;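 also: 0% = median of the neutral control wells and 100% = twice that signal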
# ARNT TACC3 PPI: disruptors of human ARNT/TACC3 interaction. Q9Y6A5. AlphaScreen His-ARNT PAS-B/GST-TACC3 binding, luminescence; TACC3 fragment carries E629A point mutation. inhibition, % at 9.99 µM. hit rate 0.66% among 390,000;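 active = mean inhibition of replicates at least 50% and at least half of replicates each reaching 50%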;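 also: 0% = complete ARNT plus TACC3 wells and 100% = ARNT alone without TACC3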
# HIF act: HIF pathway transcriptional activation; hit rate 0.32% among 300,000; U2OS HRE-luciferase reporter, luminescence; normalized: DMSO 0%, desferrioxamine 100%; activation, % at 7.5 µM (by protocol);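 active = mean activation of at least 10% of the iron chelator positive control signal, with at least half of replicates also reaching 10%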
# HSP90 confirm: HSP90 inhibition, confirmation assay; inhibition, % at 5.9 µM; shares compounds with HSP90 refold inh; rabbit reticulocyte lysate, luciferase refolding luminescence, 3 h; hit rate 64% among 2,300; in the data active = inhibition above about 18%;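 also: 0% = vehicle wells and 100% = reference inhibitor wells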
# FLuc counter: firefly luciferase inhibition, HSP90 counter-screen; shares compounds with HSP90 refold inh; purified native firefly luciferase, luminescence; inhibition, % at 5.9 µM; hit rate 48% among 2,300;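 active = inhibition above the mean inhibition of all tested sample wells plus 3 SD, cut at about 10% in these data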;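 also: 0% = DMSO with luciferase and 100% = wells lacking luciferase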
# Target sequence (P08659 whole entry, looked up): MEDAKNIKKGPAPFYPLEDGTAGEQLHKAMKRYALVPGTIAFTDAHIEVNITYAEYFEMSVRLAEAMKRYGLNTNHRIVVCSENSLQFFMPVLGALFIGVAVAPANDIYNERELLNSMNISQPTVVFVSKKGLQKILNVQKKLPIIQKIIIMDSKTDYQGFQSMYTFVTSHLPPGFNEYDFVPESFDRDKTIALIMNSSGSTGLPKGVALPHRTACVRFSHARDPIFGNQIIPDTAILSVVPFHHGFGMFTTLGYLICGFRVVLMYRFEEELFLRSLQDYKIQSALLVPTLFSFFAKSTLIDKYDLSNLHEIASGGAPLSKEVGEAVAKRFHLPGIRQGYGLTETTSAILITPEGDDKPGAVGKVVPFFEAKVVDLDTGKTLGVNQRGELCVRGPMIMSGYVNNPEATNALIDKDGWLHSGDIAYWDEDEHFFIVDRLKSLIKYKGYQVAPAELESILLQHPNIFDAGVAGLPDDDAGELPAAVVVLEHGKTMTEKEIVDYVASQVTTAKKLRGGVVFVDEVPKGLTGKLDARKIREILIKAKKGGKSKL
# The depositor's hits bear a star; nt = no result given.
SMILES,HSP90 refold inh,HSF1 inhib,HSF-1 act,ARNT TACC3 PPI,HIF act,HSP90 confirm,FLuc counter
CC(=O)Nc1ccc(NC(=O)C(C)OC(=O)c2ccccc2NS(=O)(=O)c2cccs2)cc1 (stereo not drawn),0,-8,7,-3,0,nt,nt
CCOc1ccc2[nH]c3nc(SCC(=O)NCC4CCCO4)nnc3c2c1 (stereo not drawn),8,0,4,nt,-1,nt,nt
COC(=O)C[C@@H]1CC[C@@H]2[C@H](COc3ccc(NC(=O)c4cccs4)cc3C(=O)N2C)O1,nt,nt,nt,2,nt,nt,nt
O=C(Nc1ccccc1O)c1cc2cc(Br)ccc2oc1=O,17*,16,33,-2,4,-4,-16
COC(=O)[C@H]1[C@H](CO)[C@H]2Cn3c(ccc(C4=CCCC4)c3=O)[C@H]2N1C(=O)C1CC1,nt,nt,nt,-8,nt,nt,nt
Cc1ccc(S(=O)(=O)N(C)C[C@H]2Oc3ccc(NC(=O)Nc4c(C)noc4C)cc3CC(=O)N([C@H](C)CO)C[C@@H]2C)cc1,nt,nt,nt,0,nt,nt,nt
CCOC(=O)CNC(=O)c1sc(NC(=O)c2ccccc2F)nc1C,70*,4,17,-6,2,74*,12*
CC(C)(C)/C(O)=C/c1nc2cc(Cl)ccc2oc1=O,80*,-2,-4,-4,-1,81*,-14
CCC(=O)Nc1cc2nn(-c3ccc(C)cc3)nc2cc1C,51*,-62*,-67,-20,0,75*,67*
CCN(CC)CCn1c(=O)n(-c2ccc(Cl)cc2)c(=O)c2c3c(sc21)CN(C)CC3,4,6,1,-1,1,nt,nt
CCN(CC)c1ccc(/C=N/NC(=O)c2ccoc2C)cc1,31*,9,30,0,2,59*,54*
CC(C)c1ccc(/C=C/C(=O)N2CCCCCC2)cc1,0,13,27,0,1,nt,nt
CCOc1ccccc1NC(=O)CCS(=O)(=O)c1ccc2c(c1)CC(C)N2C(C)=O (stereo not drawn),0,1,10,-1,0,nt,nt
Cn1cccc1-c1cc(C(=O)N/N=C/c2ccc(Cl)cc2)[nH]n1,19*,-5,-3,19,1,2,-5
CCOC(=O)c1cnc(Nc2nc3ccccc3o2)nc1C,18*,-23,-35,4,-2,86*,75*
O=C(CSC(=S)N1CCCCC1)c1ccccc1,54*,23,18,4,-1,73*,64*
COC(=O)N/N=C/c1cccs1,-2,-10,5,-5,0,nt,nt
O=C(Nc1ccc(N2CCCC(O)C2)cc1)c1snc2c(=O)[nH]cnc12 (stereo not drawn),19*,3,0,-5,1,15,-4
CCOCCCNC(=O)c1ccc(NC(=O)C2CCCO2)cc1 (stereo not drawn),30*,4,-1,-3,1,3,0
Cc1ccc(NCC(=O)c2ccc(C)cc2)cc1,22*,10,20,-8,2,5,-12
COc1cc(/C=N/NC(=O)c2cc(-c3cccn3C)n[nH]2)cc(OC)c1OC,2,-7,-18,23,7,nt,nt
O=c1oc(Cc2ccccc2)nc2ccccc12,-3,5,15,-23,1,nt,nt
Cc1cccc(C(=O)Nc2cccc(C(=O)N3CCOCC3)c2)c1,3,-36,-42,-12,1,nt,nt
COc1ccc(NC(=O)Nc2ccc3c(c2)C(=O)N([C@@H](C)CO)C[C@H](C)[C@@H](CN(C)Cc2ccccc2)O3)cc1,nt,nt,nt,-3,nt,nt,nt
Fc1ccc(C2c3[nH]c4ccccc4c3CCN2Cc2ccoc2)cc1 (stereo not drawn),-5,3,4,1,0,nt,nt
SMILES,HSP90 refold inh,HSF1 inhib,HSF-1 act,ARNT TACC3 PPI,HIF act,HSP90 confirm,FLuc counter
CCc1ccc(C(c2c(C)nn(-c3ccccc3)c2N)c2c(C)nn(-c3ccccc3)c2N)cc1,8,13,10,nt,-3,nt,nt
CC(C)(C)c1ccc(OCC(O)CN2CCN(c3ccccn3)CC2)cc1 (stereo not drawn),40*,-7,1,-1,4,2,-2
O=C(/C=C/c1cnc2ccccc2n1)NC12CC3CC(CC(C3)C1)C2,28*,-71*,-76,nt,1,44*,32*
O=C(CN1C(=O)c2cccnc2Oc2ccc(Cl)cc21)Nc1ccccc1F,36*,8,4,1,1,-7,-18
CCc1ccc(S(=O)(=O)/N=C2\C=C(NS(=O)(=O)c3ccccc3)C(=O)c3ccccc32)cc1,2,3,12,19,-24,nt,nt
OCC1(CCCc2ccccc2)CCN(C2CCC2)CC1,-3,-3,0,7,-14,nt,nt
COc1ccccc1-c1nc(-c2ccccn2)no1,47*,-10,-7,7,-3,78*,65*
O=C1c2ccccc2NC(c2ccc3c(c2)OCO3)N1O (stereo not drawn),-2,-4,-7,1,1,nt,nt
c1ccc(-c2nnc(-c3ccccn3)c(-c3ccccn3)n2)nc1,-1,4,-17,nt,0,nt,nt
O=C(O)c1cc(N/N=C/c2ccncc2)ccc1Cl,25*,-1,-1,2,0,62*,10*
CC(=O)Nc1cccc(-c2cc(-c3c(Cl)cccc3Cl)no2)c1,19*,15,24,4,-1,-9,-12
Cc1cnc(NC(=O)c2sc3ccccc3c2Cl)s1,5,-15,-8,-3,-1,nt,nt
COc1ccc(-c2cn3cc(C)ccc3n2)cc1F,48*,24,59*,3,-2,63*,58*
Cc1cccc(NC(=S)NC(=O)/C=C/c2ccco2)c1,2,1,-1,nt,3,nt,nt
COc1ccc(NC(=O)C2CCN(S(=O)(=O)c3cccc4cccnc34)CC2)cc1,-1,-2,-2,1,nt,nt,nt
C[C@@H]1CN([C@@H](C)CO)C(=O)c2cc(-c3ccncc3)cnc2O[C@H]1CN(C)Cc1ccc(Oc2ccccc2)cc1,nt,nt,nt,4,nt,nt,nt
COc1ccc(-c2cc3nc4n(c(=O)c3s2)CCC4)cc1,30*,-5,14,32,-1,80*,68*
Cc1nn(-c2ccccc2Cl)c(Cl)c1/C=N/Nc1cccc(C(=O)O)c1,33*,-71*,-74,1,-1,61*,77*
COc1cc(C=C2C(=O)c3ccccc3C2=O)cc(OC)c1OC,21*,-6,-1,18,-1,-6,-8
O=C1OCC(CO)(CO)N=C1NNc1ccccc1[N+](=O)[O-],21*,-19,-32,8,-7,9,4
COc1cccc2c1C(=O)c1ccc3ccccc3c1C2=O,26*,16,13,2,2,-1,-24
COc1ccc(S(=O)(=O)Nc2ccc3c(c2)C(=O)N([C@H](C)CO)C[C@H](C)[C@@H](CN(C)C(=O)CCC(F)(F)F)OCCCC[C@H](C)O3)cc1,nt,nt,nt,-3,nt,nt,nt
